# Measured values reported in PubChem BioAssay AID1851 (National Center for Advancing Translational Sciences (NCATS), 2009).
# The campaign covered roughly 16,000 compounds. About 4,000 (25%) were called active. About 26% were inconclusive and are not listed. Not all results are given here. Unmarked numbers belong to inactive results. Calls follow the shape of the dose curve; as a rule, active = well fitted curve in the direction sought with a large enough effect; inconclusive = small, poorly fitted or top-dose-only effect, or effect the other way; inactive = no such curve, though single readings can be large or run the other way.
# Molecular target: Cytochrome P450 2C9 (Homo sapiens) (UniProt P11712)
# Test: Cytochrome panel assay with activity outcomes
# Conditions: recombinant CYP, pro-luciferin dealkylation, luminescence, p450-cyp2c9; series mostly up to 57.1 µM; activity, negative = inhibition: at the top concentration
# % is scaled to controls: 0 for no effect and ±100 for the full control effect.
# Sequence of Cytochrome P450 2C9 (Homo sapiens) (P11712 whole entry, looked up): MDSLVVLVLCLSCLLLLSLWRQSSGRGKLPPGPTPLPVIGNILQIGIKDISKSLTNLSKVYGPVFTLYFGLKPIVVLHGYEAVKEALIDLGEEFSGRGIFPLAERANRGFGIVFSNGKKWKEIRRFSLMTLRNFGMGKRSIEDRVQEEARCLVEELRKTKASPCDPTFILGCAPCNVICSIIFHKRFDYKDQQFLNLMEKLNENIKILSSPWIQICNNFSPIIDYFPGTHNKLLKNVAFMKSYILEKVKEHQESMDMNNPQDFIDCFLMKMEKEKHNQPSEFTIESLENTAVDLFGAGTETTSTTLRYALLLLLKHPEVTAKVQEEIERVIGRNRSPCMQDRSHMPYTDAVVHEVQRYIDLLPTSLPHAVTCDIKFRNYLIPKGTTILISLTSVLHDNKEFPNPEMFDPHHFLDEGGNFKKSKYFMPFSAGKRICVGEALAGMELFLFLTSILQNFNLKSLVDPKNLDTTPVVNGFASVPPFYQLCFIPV
SMILES,"activity, negative = inhibition",AC50
Cc1ccc(Cc2cnc(NC(=O)c3cccs3)s2)cc1,–,8.91 µM (active)
NN(CC(=O)O)CC(=O)O,17.7% [at 11.4 µM],–
COC(=O)/C(=C\C(=O)c1ccccc1)Nc1cccc(C(F)(F)F)c1,–,15.8 µM (active)
CCCCCSc1nncc(=O)[nH]1,–,4.47 µM (active)
C[C@H](Cc1ccc(O)c(O)c1)[C@@H](C)Cc1ccc(O)c(O)c1,–,12.6 µM (active)
COc1ccc(C2/C(=C(/O)c3ccc(Cl)cc3)C(=O)C(=O)N2CCN2CCOCC2)c(OC)c1 (stereo not drawn),-24.6%,–
OCc1ccc(-c2nn(Cc3ccccc3)c3ccccc23)o1,–,31.6 µM (active)
O=c1c(-c2cc(F)cc(F)c2)nc2cnc(N3CCOCC3)nc2n1C[C@H]1CCCO1,13.6%,–
O=c1ccn([C@@H]2O[C@@H](COP(=O)(O)OP(=O)(O)O)[C@H](O)[C@@H]2O)c(=O)[nH]1,5.9%,–
Cc1ccc(-c2ccc(CCC(=O)O)o2)cc1,-27.5%,–
CN1CCN(c2cc(-c3ccc(N(C)C)cc3)ncn2)CC1,14.3% [at 2.29 µM],–
CC(C)C(=O)NCCn1ccc2ccccc21,-28.7%,–
CC(C)N=C(Nc1ccc(Cl)cc1)c1cccnc1,-21.8%,–
O=C(O)CCCSc1ccccc1,14.8% [at 11.4 µM],–
N=C(N)SCc1nc(-c2ccc(Cl)cc2)no1,–,3.98 µM (active)
CCCNc1c(F)c(F)c2c(C)c3ccccc3nc2c1F,–,15.8 µM (active)
CCCN1C[C@@H](CSC)C[C@H]2c3cccc4[nH]cc(c34)C[C@@H]21,-6.92%,–
O=C(OCCNC(=O)c1ccc2ccccc2n1)c1ccc(F)cc1,–,10 µM (active)
NCCS(=O)O,8.02%,–
O=C1OC2CC3CC1CC(O)(C3)C2 (stereo not drawn),-15.4%,–
CC(C)NCC[C@@H](O)c1cc2ccccc2o1,17.2% [at 11.4 µM],–
O=c1c2ccc(Cl)cc2nc(-c2cccc(C(F)(F)F)c2)n1O,–,5.01 µM (active)

SMILES,"activity, negative = inhibition",AC50
CO[C@H]1COC(=O)CCC[C@H](C)[C@@H](OC)COC(=O)C/C=C\[C@@H]1C,14.4% [at 11.4 µM],–
NCCCCC(=O)O,-13.6%,–
Cc1ccccc1-c1nccc(NCCN2CCOCC2)n1,15.8% [at 2.29 µM],–
CC(C)(C)C(=O)NC(=S)NCCc1ccccc1,–,11.2 µM (active)
C/C(=N\[N+](C)(C)C)c1ccc(C)c(C)c1,13% [at 11.4 µM],–
CC12CC[C@@H]3c4ccc(OP(=O)(O)O)cc4CCC3C1CCC2=O (stereo partly drawn),15.4% [at 11.4 µM],–
Cc1cccc(CN2CCN([C@@H](c3ccccc3)c3ccc(Cl)cc3)CC2)c1,-14.8% [at 25.6 µM],–
CC(C)Cn1c(N)c(C(=O)CSc2ccc3c(c2)OCCO3)c(=O)n(C)c1=O,–,3.55 µM (active)
CC(C)C(=O)N[C@@H]1CCCN1C(=O)/C=C\c1ccccc1,-11.6% [at 11.4 µM],–
CC1=NN(c2ccccc2)C(=O)[C@@H]1N=Nc1ccc(S(N)(=O)=O)cc1,3.33% [at 11.4 µM],–
O=C(c1cc(Cl)c(=O)n(Cc2ccc(Cl)cc2)c1)N1CCOCC1,-22.2%,–
COc1cc(NC(=O)c2cc3nc(-c4ccccc4)cc(-c4ccccc4)n3n2)cc(OC)c1OC,–,2.24 µM (active)
COCCn1c(=O)c(-c2ccccc2)nc2cnc(Oc3ccccc3)nc21,–,10 µM (active)
Cc1ccc(CN(C(=O)c2cc3ccccc3oc2=O)C2CCS(=O)(=O)C2)cc1 (stereo not drawn),–,11.2 µM (active)
CCCn1nnnc1NC(=O)COc1ccc(Cl)cc1C,–,10 µM (active)
CC(=O)c1cnc2c(C(=O)O)cnn2c1C,2.38%,–
COC(=O)[C@@H]1C[C@H]1[C@@H](NC(=O)c1cnccn1)c1ccccc1,-6.71%,–
O=C(NNC(=S)Nc1ccccc1)C1CC1,-20.4%,–
CCOc1ccc(C2=[N+]([O-])C(C)(C)N(O)C2(C)C)cc1,-2.98%,–
Oc1c(Cl)cc(C(c2cc(Cl)c(O)c(Cl)c2)C(c2cc(Cl)c(O)c(Cl)c2)c2cc(Cl)c(O)c(Cl)c2)cc1Cl,–,0.1 µM (active)
COC(=O)C1CSC(C(=O)OC)N1C(=O)Nc1ccccc1 (stereo not drawn),-11.8%,–
